Drawing on the supplement of paper PMC6555819, this text covers PBM binding z-score for 40 sequences.

The first experiment relates to FXR:RXRa (NR concentration 270 nM, RXRa partner concentration 90 nM). Put plainly: PBM binding z-score (relative to random genomic background probes); higher = stronger binding; sequences stand for … in GC…GCGATTGACAGCGTAGAATGAAGG
An outline of the steps:
(§1)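 Random background probes are the reference for binding z-scores. These scores derive from regression-normalized fluorescence on custom Agilent 4×180K protein-binding microarrays incubated 1 h with ligand-free nuclear receptor dimers. Binding was detected with antibodies against each partner (one per run).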
Turning to TAGCCTAGGTCATTGGGCCACTATAGTACGCATC, the PBM binding z-score came to 4.39.

Regarding TAGCCTAGGACATTGGGCCAGTATAGTACGCATC, the PBM binding z-score was -0.399.

As to ATCTCTAGGTAAGACTCGGTTCAGTGAAGAACGC, the PBM binding z-score was determined as 0.472.

Regarding ACTAGCAGGCCAAGGGTCTCTCAAGATTAGTCCG, the PBM binding z-score is -1.54.

CCTAGCAGGCCAGGGTCACTCTAGCATTTCGCTT came in with a PBM binding z-score of 1.58.

In turn, GCTTGTTGGTCAGTAAAAGGTCACACACCGGTCG displayed a PBM binding z-score of 3.14.

In turn, TCATATAGGTAAACAGGTGAAAGTGCGTAAGTTA registered a PBM binding z-score of 1.13.

ATCTCTAGGCAAAGTTCAGTGAAAGATCGATAGA returned a PBM binding z-score of 0.723.

For ATCTCTAGTTAAAGTTCAGTGAAAGATCGATAGA, the PBM binding z-score was 1.49.

Sequence CCGACTGGGGCAAAGGTTACTATACTCAGTACGA yielded a PBM binding z-score of 1.1.

For the sequence TCTTGCAGATCAAGCAGGTTAAGAAAGCCTGAGT, the PBM binding z-score was -0.529.

With CGTACTGGGCCATTCAGAGGTCATTGATCATATG, the PBM binding z-score was determined as 3.16.

In turn, CGACAAAGTTCAACTAAGGTAACGTAAAGCACGC registered a PBM binding z-score of 6.54.

TCGGCTAGGTCAACGATGGTCAGCTAATCTGCTA gave a PBM binding z-score of 3.23.

Turning to AGAATGAGGTGACCAAAGATCAGGGAAACGCTTG, the PBM binding z-score is 0.916.

The sequence GCGACTGGGGCAAAGCAGGTTACGATAAGGTTGG displayed a PBM binding z-score of 0.296.

With TCAAATAGGTAATACAGGTGAAAGTCGGCATCTA, the PBM binding z-score was 0.834.

On to GTAACGAGGGCATTCGAGTTGATAGCATGGCGAT, for which the PBM binding z-score turned out to be 1.83.

CCTATTTGTTGACCATAAGGGCAACCGAAGCTCG: the PBM binding z-score was found to be 0.863.

Consider CCGGCTAGGTCATGGTCAGCTAATCTACAGTATG, for which the PBM binding z-score came to 3.61.

CCAGACAGGTGAAAGGGAACTCAGTCTGGTACGC: the PBM binding z-score is -0.208.

In the case of CGAACTAGGTCATCCAGGGCAGTGAATACATTGA, the PBM binding z-score came to 4.8.

Sequence CCGAGAAGGTTATGGGGCATTCAGGCAACGGTGA returned a PBM binding z-score of 1.63.

In turn, TAGCCTAGGTCATTCAGGGGCCAGTATAGAAAGC showed a PBM binding z-score of 4.58.

Sequence CCGAGTAGGTTATGGGGCATGCAGGCAACGGTGA returned a PBM binding z-score of 0.144.

With GGAACGAGGGCAAGATGATAGCAGAGTTTGATGG, the PBM binding z-score turned out to be 0.506.

CGAACTAGGTCAGAACAGGACAGTGGAGGATGAT gave a PBM binding z-score of 1.69.

As for TCATATCGGTAAAGGTGAAAGTCGAACGATATGA, the PBM binding z-score worked out at 0.139.

Turning to TCTAGCAGGCCAAAGGGTCACTCAAGAGGTACGG, the PBM binding z-score was determined as 2.46.

On to ATCGAAAGGTCGCGAGGTGAGTATACAGAAAGGC, for which the PBM binding z-score came to 5.31.

Turning to CGTCCAAGGTCAAGGTCATTGAAAGAGACTCGAA, the PBM binding z-score turned out to be 7.9.

In turn, CGTCAAAGTTCAGCTAAGGTAACGTAAAGCACGC had a PBM binding z-score of 4.58.

For CCGAGTAGTTTATGGGGCATTCAGGCAACGGTGA, the PBM binding z-score is 0.0687.

For the sequence CCAGACAGGTGCGAAGGTAACTCAGCCTCGATTA, the PBM binding z-score is -0.321.

In turn, ACAGACAGGTGATGAAGGTAACTGAGGCTATCAT yielded a PBM binding z-score of 0.003.

With AGGCAAAGTTCATCTAGGTAACGTAAGATATGCT, the PBM binding z-score amounted to 6.62.

AGAATGAGGTTATACGTTGATCAGGGAAGAAAGT showed a PBM binding z-score of 2.25.

TCTTGTAGATCAGCAGGTTAATAAAGCTGGCCAA: the PBM binding z-score came to 0.186.

The sequence GTACCAGGGTGAATAGGTCGTTGATGAGTAGGCG registered a PBM binding z-score of 0.645.

CCGACAGGGGCAAAGGTTACCATACTCAGTACGA: the PBM binding z-score came out at 2.65.

The test system of a further experiment is LXRa:RXRa (NR concentration 270 nM, RXRa partner concentration 90 nM). The experiment is described as above. The method, boiled down: as §1
For TAGCCTAGGTCATTGGGCCACTATAGTACGCATC, the PBM binding z-score came to 3.9.

Consider TAGCCTAGGACATTGGGCCAGTATAGTACGCATC, for which the PBM binding z-score was -0.701.

Sequence ATCTCTAGGTAAGACTCGGTTCAGTGAAGAACGC gave a PBM binding z-score of 0.583.

Take ACTAGCAGGCCAAGGGTCTCTCAAGATTAGTCCG: the PBM binding z-score is -0.539.

CCTAGCAGGCCAGGGTCACTCTAGCATTTCGCTT: the PBM binding z-score was determined as 1.43.

The sequence GCTTGTTGGTCAGTAAAAGGTCACACACCGGTCG showed a PBM binding z-score of 4.29.

TCATATAGGTAAACAGGTGAAAGTGCGTAAGTTA registered a PBM binding z-score of 1.29.

The sequence ATCTCTAGGCAAAGTTCAGTGAAAGATCGATAGA displayed a PBM binding z-score of 1.38.

ATCTCTAGTTAAAGTTCAGTGAAAGATCGATAGA had a PBM binding z-score of 2.07.

CCGACTGGGGCAAAGGTTACTATACTCAGTACGA yielded a PBM binding z-score of 1.13.

Sequence TCTTGCAGATCAAGCAGGTTAAGAAAGCCTGAGT came in with a PBM binding z-score of 0.00259.

As for CGTACTGGGCCATTCAGAGGTCATTGATCATATG, the PBM binding z-score stood at 4.58.

Sequence CGACAAAGTTCAACTAAGGTAACGTAAAGCACGC had a PBM binding z-score of 5.86.

In the case of TCGGCTAGGTCAACGATGGTCAGCTAATCTGCTA, the PBM binding z-score was determined as 2.31.

Turning to AGAATGAGGTGACCAAAGATCAGGGAAACGCTTG, the PBM binding z-score came out at 0.957.

For the sequence GCGACTGGGGCAAAGCAGGTTACGATAAGGTTGG, the PBM binding z-score was -0.117.

For TCAAATAGGTAATACAGGTGAAAGTCGGCATCTA, the PBM binding z-score was 1.29.

Turning to GTAACGAGGGCATTCGAGTTGATAGCATGGCGAT, the PBM binding z-score came out at 1.91.

On to CCTATTTGTTGACCATAAGGGCAACCGAAGCTCG, for which the PBM binding z-score was 0.511.

In the case of CCGGCTAGGTCATGGTCAGCTAATCTACAGTATG, the PBM binding z-score is 2.64.

Turning to CCAGACAGGTGAAAGGGAACTCAGTCTGGTACGC, the PBM binding z-score was -0.0389.

With CGAACTAGGTCATCCAGGGCAGTGAATACATTGA, the PBM binding z-score worked out at 3.06.

Turning to CCGAGAAGGTTATGGGGCATTCAGGCAACGGTGA, the PBM binding z-score was found to be 1.52.

For TAGCCTAGGTCATTCAGGGGCCAGTATAGAAAGC, the PBM binding z-score is 3.73.

On to CCGAGTAGGTTATGGGGCATGCAGGCAACGGTGA, for which the PBM binding z-score was found to be 0.219.

On to GGAACGAGGGCAAGATGATAGCAGAGTTTGATGG, for which the PBM binding z-score is 0.313.

Regarding CGAACTAGGTCAGAACAGGACAGTGGAGGATGAT, the PBM binding z-score amounted to 0.958.

On to TCATATCGGTAAAGGTGAAAGTCGAACGATATGA, for which the PBM binding z-score was 1.31.

As for TCTAGCAGGCCAAAGGGTCACTCAAGAGGTACGG, the PBM binding z-score came to 2.67.

The sequence ATCGAAAGGTCGCGAGGTGAGTATACAGAAAGGC yielded a PBM binding z-score of 4.1.

For the sequence CGTCCAAGGTCAAGGTCATTGAAAGAGACTCGAA, the PBM binding z-score was found to be 6.06.

With CGTCAAAGTTCAGCTAAGGTAACGTAAAGCACGC, the PBM binding z-score was determined as 4.17.

CCGAGTAGTTTATGGGGCATTCAGGCAACGGTGA: the PBM binding z-score is -0.0173.

Consider CCAGACAGGTGCGAAGGTAACTCAGCCTCGATTA, for which the PBM binding z-score was -0.36.

For the sequence ACAGACAGGTGATGAAGGTAACTGAGGCTATCAT, the PBM binding z-score was -0.0614.

AGGCAAAGTTCATCTAGGTAACGTAAGATATGCT returned a PBM binding z-score of 5.97.

In the case of AGAATGAGGTTATACGTTGATCAGGGAAGAAAGT, the PBM binding z-score was found to be 1.89.

Turning to TCTTGTAGATCAGCAGGTTAATAAAGCTGGCCAA, the PBM binding z-score came to 0.321.

As to GTACCAGGGTGAATAGGTCGTTGATGAGTAGGCG, the PBM binding z-score was found to be 0.813.

The sequence CCGACAGGGGCAAAGGTTACCATACTCAGTACGA returned a PBM binding z-score of 2.32.
